Compounds with a hit are over-represented: about 28% of the library has one in this group of screens.
CYP2C19 inhib: human CYP2C19 inhibition; 96,000 tested, 21% active; CYP2C19 Supersomes, luciferin-H EGE luminescence, 30 min; inhibition, % at 5 µM; P33261;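 active means CYP2C19 inhibition above a set limit at 5 µM in the primary screen, cut at about 50% in these data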;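 further: plate controls were negative control wells for no effect and 2.5 mM tranylcypromine positive control for full effect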
CYP2C19 act: activators of human cytochrome P450 2C19; recombinant CYP2C19, luciferin-H EGE luminescence; hits give high values; 0 = fully inhibited enzyme, 1 = untreated enzyme; activation factor at 5 µM; 96,000 tested, under 10 active; AID 1025;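 active means activation factor of at least 2 at 5 µM in the primary screen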;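 further: 0 = wells with 2.5 mM tranylcypromine and 1 = vehicle-only wells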
PLK1 inh: blocks human PLK1 kinase activity; P53350; recombinant PLK1 kinase, TR-FRET peptide phosphorylation; inhibition, % at 10 µM; 97,000 tested, 0.53% active;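 active means inhibition of 50% or more in the single-concentration screen; inactive means inhibition below 50%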;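 further: 0% = DMSO max control and 100% = H-89 dihydrochloride min control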
PLK1 PBD inh: blocks phosphopeptide binding to human Plk1 polo box domain. Plk1 PBD phosphopeptide binding, fluorescence polarization. 97,000 tested, 0.13% active. inhibition, %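 (tested at about 20 µM)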; in the data active means inhibition above about 34%, passing the limit was not always enough
CYP2C9 inh: human CYP2C9 inhibition. CYP2C9 Supersomes, luciferin-H conversion, luminescence. inhibition, % at 5 µM. 96,000 tested, 20% active;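 active means blocking of liver enzyme CYP2C9 beyond about 50% at 5 µM, limit read from the data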
Target sequence (P11712 whole entry, looked up): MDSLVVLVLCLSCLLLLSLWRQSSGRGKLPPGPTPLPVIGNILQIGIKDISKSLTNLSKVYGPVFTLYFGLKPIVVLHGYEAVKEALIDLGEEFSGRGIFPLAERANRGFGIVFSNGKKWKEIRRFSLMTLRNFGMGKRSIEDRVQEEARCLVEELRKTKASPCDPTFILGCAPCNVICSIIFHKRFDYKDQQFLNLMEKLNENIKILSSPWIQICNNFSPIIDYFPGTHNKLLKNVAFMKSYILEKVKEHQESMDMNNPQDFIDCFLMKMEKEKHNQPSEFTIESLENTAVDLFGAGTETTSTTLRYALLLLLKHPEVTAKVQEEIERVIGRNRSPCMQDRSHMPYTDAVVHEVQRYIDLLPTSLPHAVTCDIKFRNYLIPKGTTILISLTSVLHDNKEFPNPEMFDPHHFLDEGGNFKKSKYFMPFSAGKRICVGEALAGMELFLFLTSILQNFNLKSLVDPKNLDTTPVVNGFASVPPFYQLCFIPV
CYP2C9 activ: increases human cytochrome P450 2C9 activity; activation factor at 5 µM; 96,000 tested, 1.4% active; P11712; recombinant CYP2C9, luciferin-H conversion, luminescence; hits give high values; factor 1 = untreated enzyme, 0 = blocked;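 active means activation factor of 2 or more for CYP2C9 at a 5 µM dose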;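 further: 0 = sulfaphenazole-blocked wells and 1 = vehicle-only wells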
Starred values were filed as active, the others as inactive.

Results for CCOC(=O)C1=C(CNCc2ccc(C)cc2)NC(=O)NC1c1cc(C)ccc1C (stereo not drawn) ?
CYP2C19 inhib: 47; CYP2C19 act: 0.5; PLK1 inh: 2; PLK1 PBD inh: 6; CYP2C9 inh: 55*; CYP2C9 activ: 0.5

How did CN1CCN(S(=O)(=O)c2ccc(-c3ccccc3)cc2)CC1 do in these assays?
CYP2C19 inhib: 44; CYP2C19 act: 0.6; PLK1 inh: -1; PLK1 PBD inh: -4; CYP2C9 inh: 25; CYP2C9 activ: 0.8

What do the screens show for `CN(C)S(=O)(=O)c1ccc(C(=O)Nc2nc(-c3cccs3)cs2)cc1`?
CYP2C19 inhib: 2; CYP2C19 act: 1; PLK1 inh: 11; PLK1 PBD inh: -20; CYP2C9 inh: 2; CYP2C9 activ: 1

How did COc1ccc(OC2C(=O)N(Cc3ccc4c(c3)OCO4)C2c2sccc2C)cc1 (stereo not drawn) do in these assays?
CYP2C19 inhib: 74*; CYP2C19 act: 0.3; PLK1 inh: -7; PLK1 PBD inh: 0; CYP2C9 inh: 69*; CYP2C9 activ: 0.3

What do the screens show for `Cc1nc2nc(CSc3ccc(Cl)cc3)cc(=O)n2[nH]1`?
CYP2C19 inhib: -7; CYP2C19 act: 1.1; PLK1 inh: -11; PLK1 PBD inh: -16; CYP2C9 inh: 55*; CYP2C9 activ: 0.4

Results for O=C(C1CCCCC1)N1CCCc2ccccc21 ?
CYP2C19 inhib: 67*; CYP2C19 act: 0.3; PLK1 inh: -7; PLK1 PBD inh: 18; CYP2C9 inh: 45; CYP2C9 activ: 0.6

Results for CCOC(=O)C(C)c1nn(C)c(=O)c2ccccc12 (stereo not drawn) ?
CYP2C19 inhib: 67*; CYP2C19 act: 0.3; PLK1 inh: 5; PLK1 PBD inh: -1; CYP2C9 inh: 15; CYP2C9 activ: 0.8

What do the screens show for `Cc1ccccc1NS(=O)(=O)c1cc(C(=O)Nc2cccc(N(C)S(C)(=O)=O)c2)ccc1C`?
CYP2C19 inhib: 38; CYP2C19 act: 0.6; PLK1 inh: -2; PLK1 PBD inh: 7; CYP2C9 inh: 78*; CYP2C9 activ: 0.2

Results for CC(C)c1nnc(NC(=O)c2cccs2)s1 ?
CYP2C19 inhib: 10; CYP2C19 act: 0.9; PLK1 inh: 67*; PLK1 PBD inh: -12; CYP2C9 inh: 20; CYP2C9 activ: 0.8

Results for O=C(Nc1ccccc1F)c1ccc(CNS(=O)(=O)c2cccc(C(F)(F)F)c2)cc1 ?
CYP2C19 inhib: -1; CYP2C19 act: 1; PLK1 inh: -5; PLK1 PBD inh: 18; CYP2C9 inh: -31; CYP2C9 activ: 1.3

Results for CNS(=O)(=O)c1cc(OCC(N)=O)c(C)cc1Cl ?
CYP2C19 inhib: -17; CYP2C19 act: 1.2; PLK1 inh: -3; PLK1 PBD inh: -21; CYP2C9 inh: -140; CYP2C9 activ: 2.4*

What do the screens show for `CCS(=O)(=O)Nc1ccc(-c2ccc(NS(=O)(=O)CC)c(OC)c2)cc1OC`?
PLK1 inh: 1; PLK1 PBD inh: 32

Results for Cc1ccc(CNC(=O)CS(=O)CC(=O)O)cc1 (stereo not drawn) ?
CYP2C19 inhib: -10; CYP2C19 act: 1.1; PLK1 inh: -9; PLK1 PBD inh: -2; CYP2C9 inh: -12; CYP2C9 activ: 1.1

What do the screens show for `COc1ccc(NC(=O)c2c(F)c(F)c(F)c(F)c2F)cc1Cl`?
CYP2C19 inhib: 32; CYP2C19 act: 0.7; PLK1 inh: -9; PLK1 PBD inh: -10; CYP2C9 inh: 0; CYP2C9 activ: 1

How did COc1cccc(-c2nc(NC(C)(C)C)c3ccccc3n2)c1O do in these assays?
CYP2C19 inhib: 31; CYP2C19 act: 0.7; PLK1 inh: 2; PLK1 PBD inh: -7; CYP2C9 inh: 84*; CYP2C9 activ: 0.2

How did Cc1cc(C(=O)CN(Cc2ccc(F)cc2)S(=O)(=O)c2ccc3c(c2)OCCO3)c(C)n1C do in these assays?
CYP2C19 inhib: 60*; CYP2C19 act: 0.4; PLK1 inh: -14; PLK1 PBD inh: 3; CYP2C9 inh: 66*; CYP2C9 activ: 0.3

What do the screens show for `Cc1ccccc1C(=O)NNC(=S)NC(=O)COc1ccccc1`?
CYP2C19 inhib: 55*; CYP2C19 act: 0.4; PLK1 inh: -9; PLK1 PBD inh: -5; CYP2C9 inh: 89*; CYP2C9 activ: 0.1

How did Cc1ccc(NC2CC(=O)N(CCc3ccccc3)C2=O)cc1 (stereo not drawn) do in these assays?
CYP2C19 inhib: 64*; CYP2C19 act: 0.4; PLK1 inh: -2; PLK1 PBD inh: 3; CYP2C9 inh: 0; CYP2C9 activ: 1

Results for CC(=O)Nc1ccc(C(=O)N2CCCC2)cc1 ?
CYP2C19 inhib: 6; CYP2C19 act: 0.9; PLK1 inh: -7; PLK1 PBD inh: 28; CYP2C9 inh: -10; CYP2C9 activ: 1.1

What do the screens show for `CCCN(CCC)C(=O)Cn1c(=O)n(CCCCC(=O)NC2CCCC2)c(=O)c2ccccc21`?
CYP2C19 inhib: 19; CYP2C19 act: 0.8; PLK1 inh: 1; PLK1 PBD inh: -27; CYP2C9 inh: 46; CYP2C9 activ: 0.5

How did COc1ccc(N(CC(=O)N2CCN(c3ccccc3)CC2)S(=O)(=O)c2c(C)noc2C)cc1 do in these assays?
CYP2C19 inhib: 65*; CYP2C19 act: 0.4; PLK1 inh: -23; PLK1 PBD inh: -17; CYP2C9 inh: 14; CYP2C9 activ: 0.9

Results for CC1(c2ccccc2)NC(=O)N(CCOc2ccccc2)C1=O (stereo not drawn) ?
CYP2C19 inhib: 65*; CYP2C19 act: 0.3; CYP2C9 inh: -1; CYP2C9 activ: 1

Results for COc1cc2c(cc1NC(=O)COC(=O)C1CC(=O)N(Cc3ccco3)C1)oc1ccccc12 (stereo not drawn) ?
CYP2C19 inhib: 26; CYP2C19 act: 0.7; PLK1 inh: -1; PLK1 PBD inh: -5; CYP2C9 inh: 59*; CYP2C9 activ: 0.4

How did Cc1cccc(C)c1NC(=O)N1CCC(c2nc3ccccc3o2)CC1 do in these assays?
CYP2C19 inhib: 6; CYP2C19 act: 0.9; CYP2C9 inh: 14; CYP2C9 activ: 0.9

How did COc1ccc(-c2nc(NC(=O)c3cc(C(C)(C)C)nn3C)sc2C)cc1 do in these assays?
CYP2C19 inhib: 6; CYP2C19 act: 0.9; PLK1 inh: 2; PLK1 PBD inh: 18; CYP2C9 inh: -68; CYP2C9 activ: 1.7

What do the screens show for `CC(=O)Nc1ccc(NS(=O)(=O)c2ccc(Cl)c(C(=O)O)c2)cc1`?
CYP2C19 inhib: 4; CYP2C19 act: 1; PLK1 inh: -14; PLK1 PBD inh: -22; CYP2C9 inh: -6; CYP2C9 activ: 1.1

Results for COc1cc2c(C)nc(C)c(C#N)c2cc1OC ?
CYP2C19 inhib: -6; CYP2C19 act: 1.1; PLK1 inh: -16; PLK1 PBD inh: 0; CYP2C9 inh: 0; CYP2C9 activ: 1

Results for COc1cc(CN2CCC(C(=O)NC3CCCC3)CC2)ccc1O ?
CYP2C19 inhib: -8; CYP2C19 act: 1.1; PLK1 inh: -4; PLK1 PBD inh: 24; CYP2C9 inh: -17; CYP2C9 activ: 1.2

Results for CCCCNC(=O)C1CCCN1C(=O)Nc1cccc(OC)c1 (stereo not drawn) ?
CYP2C19 inhib: -7; CYP2C19 act: 1.1; PLK1 inh: -6; PLK1 PBD inh: 12; CYP2C9 inh: -8; CYP2C9 activ: 1.1
